This is a sample that favours compounds with a hit; in the whole collection about 21% have one here.
IL-1B inflam inh: qHTS for Inhibitors of Inflammasome Signaling: IL-1-beta AlphaLISA Primary Screen; THP-1 LPS/ATP IL-1B secretion, AlphaLISA, 16 h; stronger effect = lower value; activity change, % at 57.5 µM; 360,000 compounds, 4.7% hits; AID 743279, 2014; in the data active = activity change below about -50%; inconclusive = mostly about -30% to -49%; also: % is scaled to controls: 0 for no effect and ±100 for the full control effect
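THP-1 cells pretreated 1 hr with compounds (up to 57.5 uM final), then stimulated with LPS (250 ng/mL final) plus ATP (1.25 mM final); secreted IL-1B measured by AlphaLISA after 16 hr, decreased signal indicating inhibition.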
TDP1 cell noCPT: qHTS for Inhibitors of human tyrosyl-DNA phosphodiesterase 1 (TDP1): qHTS in cells in absence of CPT; DT40 Tdp1-/- hTDP1 cells, no CPT, ATP luminescence, 48 h; 420,000 compounds, 15% hits; AID 686978, 2013; Potency, µM (highest dose often 46.2 µM), inactives show at the top dose activity change, negative = growth inhibition, usual class: inhibitors; also: potency is read from the fitted curve at half-maximal effect; % is scaled to controls: 0 for no effect and ±100 for the full control effect; nearly all actives have a fitted effect of over 55% in size
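Growth kinetics read by CellTiter-Glo luminescence after ≥48 hr at 37 °C. Cells: DT40 Tdp1-/- stably carrying human TDP1, 400 per well, compound exposure in the absence of CPT (DMSO vehicle).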
TDP1 cell CPT: qHTS for Inhibitors of human tyrosyl-DNA phosphodiesterase 1 (TDP1): qHTS in cells in presence of CPT; chicken DT40 Tdp1-/-;hTDP1 cells + 20 nM CPT, ATP luminescence, 48 h; Potency, µM (titrated, usually from 46.2 µM), inactives show top-dose activity change, negative = growth inhibition, usual class: inhibitors; 420,000 compounds, 12% hits; also: potency is read from the fitted curve at half-maximal effect; % is scaled to controls: 0 for no effect and ±100 for the full control effect; nearly all actives have a fitted effect of over 55% in size
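Cell growth measured by CellTiter-Glo luminescence after a minimum 48 h, 37 C compound exposure with 20 nM CPT in Tdp1-knockout DT40 cells stably expressing hTDP1, seeded 400/well; qHTS titration format.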
DRD3 agonist: qHTS of D3 Dopamine Receptor Agonist: qHTS; D(3) dopamine receptor (Homo sapiens), P35462; D3R DiscoveRx beta-arrestin cells, luminescence, 90 min; max activation, %; 410,000 compounds, 0.58% hits; AID 652048, 2013; in the data active = max activation above about 30%; also: 0% is about no effect
Target sequence (P35462 whole entry, looked up): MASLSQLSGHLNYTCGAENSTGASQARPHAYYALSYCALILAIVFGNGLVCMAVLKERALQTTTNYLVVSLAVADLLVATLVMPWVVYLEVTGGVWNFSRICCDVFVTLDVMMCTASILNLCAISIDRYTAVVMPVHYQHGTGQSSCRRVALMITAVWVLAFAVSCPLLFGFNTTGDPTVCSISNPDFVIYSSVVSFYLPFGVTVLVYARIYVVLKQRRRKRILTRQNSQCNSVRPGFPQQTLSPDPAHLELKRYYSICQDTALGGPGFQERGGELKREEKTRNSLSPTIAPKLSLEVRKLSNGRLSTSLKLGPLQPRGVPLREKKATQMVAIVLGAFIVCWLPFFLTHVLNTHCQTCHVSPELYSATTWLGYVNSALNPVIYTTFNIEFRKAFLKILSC
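Agonist-mode cell screen: cells plated at 1500/well and incubated overnight at 37 °C, then exposed to library compounds for 90 min at 37 °C. Detection reagent was added for 30–60 min at room temperature, and luminescence was read.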
DRD3 antagonist: qHTS of D3 Dopamine Receptor Antagonist: qHTS. 360,000 compounds, 2.5% hits. D(3) dopamine receptor (Homo sapiens), P35462. D3R cells, DiscoveRx beta-arrestin luminescence, antagonist mode; stronger effect = lower value. max response, negative = inhibition, %; in the data active = max response below about -50%; inconclusive = no clear call, values can overlap the other calls; also: % is scaled to controls: 0 for no effect and ±100 for the full control effect
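Cells expressing the human receptor were seeded at 1500 cells/well, incubated overnight at 37 degrees C in 5% CO2, then exposed to library compounds with dopamine controls for 90 minutes at 37 degrees C before luminescent detection.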
ClpP mod: qHTS Assay for Activators of ClpP; ATP-dependent Clp protease proteolytic subunit (Bacillus subtilis (strain 168)), P80244; purified B. subtilis ClpP, FRET peptide cleavage, 20 min; Potency, µM (top dose mostly 57.5 µM), for the others: at the highest dose activity change, negative = active; 340,000 compounds, 1.9% hits; active = well fitted falling curve with a large enough effect; inconclusive = small, poorly fitted or top-dose-only effect; inactive = no such curve, though single readings can be large or run the other way; also: potency is read from the fitted curve at half-maximal effect; the source files actives as falling curves though it sought activators and does not explain the sign; nearly all actives have a fitted effect of over 65% in size
Target sequence (P80244 whole entry, looked up): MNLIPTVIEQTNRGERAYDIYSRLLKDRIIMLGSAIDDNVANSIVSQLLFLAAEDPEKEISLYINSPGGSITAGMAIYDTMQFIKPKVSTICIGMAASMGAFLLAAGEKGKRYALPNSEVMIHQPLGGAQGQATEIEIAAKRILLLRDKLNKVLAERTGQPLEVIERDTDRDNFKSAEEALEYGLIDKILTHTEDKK
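Purified B. subtilis ClpP, 10 microg/mL final in Tris/HCl pH8 with KCl, BSA, glycerol and Tween-20, cleaved an Abz/nitrotyrosine-quenched decapeptide. Fluorescence (ex 320, em 430) was read at 0 and 20 min at room temperature. Delta was normalized to 5.8 microM ADEP and DMSO/no-enzyme controls.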
* = called active by the depositor; i = inactive; ? = inconclusive; · = not tested or not shown; [ ] = dose if it differs, or a comment. Unless noted, calls follow the shape of the dose curve; as a rule, active = well fitted inhibition curve with a large enough effect; inconclusive = small, poorly fitted or top-dose-only effect; inactive = flat fitted curve, though single readings scatter.

SMILES	IL-1B inflam inh	TDP1 cell noCPT	TDP1 cell CPT	DRD3 agonist	DRD3 antagonist	ClpP mod
O=C(C1CC1)N(CCN(Cc1ccccc1)C(=O)C1CC1)Cc1ccccc1	-20.2	13µM*	16.4µM*	-6.8	10.8	0.3%
COc1ccc(-c2csc(NC(=O)CSCC(=O)Nc3cc(C)on3)n2)cc1OC	48.1	?	?	3.9	0.0	·
CSc1cccc(N2C(=O)N(CC(=O)NCc3ccccc3Cl)c3ccccc3S2(=O)=O)c1	·	16.4µM*	?	4.2	·	-2.5%
CCOC(=O)c1ccccc1NC(=O)COC(=O)C(CC)Oc1ccccc1 (stereo not drawn)	2.9	?	-9.4%	0.1	18.5	?
CN(C)c1ccc(/C=C/c2ccc3ncccc3c2)cc1	·	?	?	·	·	3.8%
Cn1c(N2CCOCC2)nc(-c2ccccc2)c1-c1ccccc1	?	?	-19.1%	-5.2	-17.7	11.2µM*
O=c1cc(-c2ccccc2)nc(SCc2ccccc2)[nH]1	44.6	-5.0%	-5.5%	8.7	-54.8*	-3.9%
COc1ccc(-c2c(C)nn3c(C(F)(F)F)cc(C)nc23)cc1OC	·	?	-27.8%	-1.8	·	2.0%
CCc1nnc(SCC(=O)Nc2ccc(OC)c(OC)c2)c2cc3occc3n12	·	-22.5%	-1.4%	4.0	·	-4.3%
CCCCOc1ccc(S(=O)(=O)NC(=O)C2(C)CCN2C(=O)c2cccc(F)c2)cc1 (stereo not drawn)	1.2	-9.8%	3.6%	-0.8	18.4	-1.0%
COc1ccc(N(C(=O)c2cnccn2)C(C(=O)NC2CCCCC2)c2cc(OC)c(OC)c(OC)c2)cc1 (stereo not drawn)	-0.8	?	7.2%	-1.2	-1.9	·
CCOC(=O)C1=C(C)N(C)C(C)=C(C(=O)OCC)C1c1ccc(C(=O)OC)cc1	?	14.6µM*	?	-2.5	-6.0	-14.4%
COc1ccc(CNC(C)CCc2ccccc2)cc1 (stereo not drawn)	-8.3	?	?	0.8	-55.2*	·
CCC(C)NCCCOc1ccc([N+](=O)[O-])cc1 (stereo not drawn)	18.6	?	-1.3%	16.5	-16.6	0.9%
Cc1cccc(NC(=O)CSc2nc(-c3cccs3)cc(C(F)(F)F)c2C#N)c1C	·	-12.8%	-12.7%	0.2	·	-12.1%
COc1cc2c(cc1OC)CN(c1nc(CN3CCOCC3)nc3sc4c(c13)CCC(C)C4)CC2 (stereo not drawn)	-67.7*	14.6µM*	11.6µM*	-5.4	13.5	-6.8%
COc1ccc(-n2c(CNC(=O)c3cccc(OC)c3OC)nnc2SC)cc1	·	-12.7%	-1.3%[9.04 µM]	·	·	·
O=S(=O)(Nc1ccc(-c2nnc(SCc3ccc(Cl)cc3)o2)cc1)c1ccccc1	-78.7*	?	?	-1.7	9.1	-8.2%
CCOC(=O)c1sc(N2N=C(C)/C(=C\c3ccc(OCC(=O)OC)cc3)C2=O)nc1C	-15.8	-4.3%	-6.9%	3.1	-70.3*	1.0%
O=S(=O)(/N=C/c1ccccc1O)c1cccs1	18.7	-8.6%	-19.8%	4.1	10.9	-0.3%
CCOC(=O)C1(C(=O)OCC)CCN(S(=O)(=O)c2ccccc2)CC1	-12.5	5.1%	-1.8%	-2.0	2.1	1.1%
O=c1[nH]c2ccc(S(=O)(=O)N3CCN(C4CCCCC4)CC3)cc2[nH]c1=O	-2.3	0.7%	1.3%	0.0	-13.9	28.2µM*
CCn1c(=O)n(CC)c2cc(N3CCCCC3)c(NC(=O)Nc3cc(C)cc(C)c3)cc21	·	6.51µM*	5.8µM*	6.9	·	?
C(=C\c1ccccc1)/CN1CCN(C(c2cccs2)c2nnnn2C2CCCC2)CC1 (stereo not drawn)	-22.8	?	?	-14.8	-86.5*	-3.4%
CCOc1ccc2c(c1)[N+](C)(C)C(C)(C)C=C2C	-54.6*	14.6µM*	5.8µM*	-3.7	-16.5	·
SMILES	IL-1B inflam inh	TDP1 cell noCPT	TDP1 cell CPT	DRD3 agonist	DRD3 antagonist	ClpP mod
CCN(CC(=O)NCc1ccc(Cl)cc1)C(=O)c1ccc(S(=O)(=O)NCc2ccco2)cc1	i	?	?	5.3	18.4	-1.9%
COc1cccc(NC(=O)Nc2nnc(Cc3ccccc3)s2)c1	30.9	?	?	-3.0	-8.5	0.4%
Cc1nn(-c2ccccc2)c2c1N(CC(=O)N1CCN(c3ccccc3F)CC1)C(=O)CS2	·	?	18.4µM*	3.3	·	-0.7%
O=C(Nc1ccccc1Cl)c1sc2cccc(Cl)c2c1Cl	·	0.1%	1.8%	-6.1	·	-1.6%
COc1ccc(NC(=O)N2CCC3(CC2)CCN(C(=O)c2cc(C(F)(F)F)cc(C(F)(F)F)c2)CC3)cc1	·	-28.2%	-0.4%	·	·	·
COc1ccccc1N1CCN(CCn2c(=O)c3c(c4ccccc4n3C)n(C)c2=O)CC1	·	-4.5%	5.6%	·	·	·
Cc1ccc(-n2c(=O)c3c(cnn3C)n(Cc3ccccc3F)c2=O)cc1	·	-28.6%	18.4µM*	0.4	·	-3.3%
c1ccc(-n2cc(CNCCc3cscn3)c(-c3ccc4c(c3)OCO4)n2)cc1	-72.5*	23.1µM*	?	-23.8	-61.9*	·
C[C@@H]1C(=O)O[C@H]2[C@H]1CC[C@@]1(C)C(=O)C=C[C@@](C)(O)[C@H]21	5.8	-5.3%	4.4%	0.0	65.3	2.1%
CC(C)[C@H](NC(=O)OC(C)(C)C)c1nnc(S(=O)(=O)Cc2c(F)cccc2Cl)o1	?	1.64µM*	1.16µM*	-19.7	?	7.0%
CN1CCc2c(n(CC(O)CNCc3ccccc3)c3ccccc23)C1=O (stereo not drawn)	?	8.2µM*	8.2µM*	0.8	?	-26.5%
O=[N+]([O-])c1cc(S(=O)(=O)Nc2ccccc2)ccc1-n1nnc2ccccc21	3.5	-8.7%	3.6%	-24.3	-61.5*	-2.5%
OCC(Cc1ccccc1)Nc1c2ccccc2nc2ccccc12 (stereo not drawn)	-52.4*	16.4µM*	?	-7.3	-16.6	-10.6%

Source: PubChem (National Center for Advancing Translational Sciences (NCATS))
